This assay relates to Trypanosoma brucei. The assay can be described thus: Trypanosoma brucei 72 hour study. On the set-up: scale not given: in the data most compounds retested in dose-response had high values. The class given is functional, organism-based.

46 compounds from ChEMBL document CHEMBL3988442, “University of Dundee, Small-Polar-MMV Screening Library” (2021) can be followed below.

Hit rate of the full screen: of about 66,000 compounds, about 960 (1.5%) showed an effect of 50% or more. For the sample, strong results were picked, then their nearest neighbours and some compounds at random.

As to `Fc1ccc2[nH]c(C3CCCN3CCc3ccccn3)nc2c1` (centres undefined), under “30 µM, 30.03 µM”, the “Percent Effect” value came to 22.71%. Turning to `O=C(N1CCC(OCc2ccccn2)CC1)C1(c2ccc(F)cc2)CC1`, the “Percent Effect” value (30 µM, 30.03 µM) is reported as -36.15%.

On to `Fc1ccc2[nH]c3c(c2c1)CCN1C(c2ccncc2)N2CCC31CC2` (centres undefined), for which, for the setting “30.3 µM, […]”, the “Percent Effect” value was 100.7%. As for `CC(=O)NC1CCCc2c1[nH]c1ccc(F)cc21` (centres undefined), under “30 µM, 30.03 µM”, the “Percent Effect” value is -27.6%. For the compound `Fc1ccc2[nH]c3c(c2c1)CCN1C(c2ccccn2)N2CCC31CC2` (centres undefined), under “30.3 µM, […]”, the “Percent Effect” value came out at 100.3%. As to `Cc1nc(Nc2ncccn2)cc(C2CCN(CC(C)C)C2)n1` (centres undefined), where the note is “30.3 µM, […]”, the “Percent Effect” value amounted to 4.591%. `CN(CCCOc1ccccc1Cl)C(=O)CN1C[C@@H]2CC[C@H](CC1=O)N2`: the “Percent Effect” value (30.3 µM, […]) was -75.76%. The same measure, in the same setting: the same measure for `COc1ccccc1-c1ncc(CN2CCCC[C@H](N(C)C)C2)s1`: 40.64%. The same measure, in the same setting: to `COc1ccccc1-c1ncc(CN2C[C@H](O)[C@@H](N3CCCC3)C2)s1` belongs 20.14%. For the compound `COc1ccccc1-c1ncc(CN2C[C@@H](N(C)C)[C@H](C(C)C)C2)s1`, the “Percent Effect” value (30.3 µM, […]) stood at 89.3%. Turning to `COc1ccc(C2CCCN2C(=O)NCCCn2ccnc2)cc1` (centres undefined), for the setting “30.3 µM, […]”, the “Percent Effect” value is listed as -18.05%. Same read-out and setting: the same measure for `CC(Nc1ncnc2c1CCNC2)c1ccc2c(c1)CCCC2` (centres undefined): 100.2%. Turning to `CC(Nc1ncnc2c1CCNCC2)c1nc2c(s1)CCCC2` (centres undefined), the “Percent Effect” value (30 µM, 30.03 µM) is 6.589%. As to `CCCc1ccc(C(C)Nc2ncnc3c2CCNC3)cc1` (centres undefined), the “Percent Effect” value (30.3 µM, […]) is listed as 56.69%. For the compound `CCOc1ccc(C(C)Nc2ncnc3c2CCNC3)cc1OCC` (centres undefined), the “Percent Effect” value (30.3 µM, […]) was 2.402%.

With `CC(C)Nc1ncnc2c1CCNCC2`, for the setting “30.3 µM, […]”, the “Percent Effect” value is -40.35%.

As to `CC(Nc1ncnc2c1CCNC2)c1ccc(C(C)(C)C)cc1` (centres undefined), the “Percent Effect” value (30.3 µM, […]) came to 90.36%. Consider `Cc1cc(C)n(CC(C)Nc2ncnc3c2CCNC3)n1` (centres undefined), for which the “Percent Effect” value (30 µM, 30.03 µM) is on record as -30.59%. In the case of `Cc1ccccc1C(CNc1ncnc2c1CCNC2)N(C)C` (centres undefined), the “Percent Effect” value (30 µM, 30.03 µM) was -30.9%. With `Cc1ccccc1C(Nc1ncnc2c1CCNC2)c1ccccc1` (centres undefined), under “30 µM, 30.03 µM”, the “Percent Effect” value was -12.11%. Same read-out and setting: to `CCNC(c1ccc(F)cc1)c1cccnc1` (centres undefined) belongs -17.98%. Same read-out and setting: to `O=C(O)C(F)(F)F.O=C(c1cccs1)N1CC[C@@H](N2CCOCC2)[C@@H]1Cc1ccccc1` belongs 16.01%. On to `O=C(O)C(F)(F)F.O=C(O)[C@]12CCCN(CC3CCOC3)C[C@H]1CN(c1ncccn1)C2` (some centres undefined), for which the “Percent Effect” value (30.3 µM, […]) is -92.21%.

In the case of `Cc1cccc(C(=O)N2CCCN(CCCSCC#N)CC2)c1`, where the note is “30 µM, 30.03 µM”, the “Percent Effect” value was -25.24%.

Consider `O=C(O)C(F)(F)F.O=C(c1ccccc1)N1CCC[C@]2(C[C@@H](Oc3ncccc3F)CO2)C1`, for which, under “30 µM, 30.03 µM”, the “Percent Effect” value is recorded as -46.98%. With `CC(C)CC(=O)NCCn1nc(C2CCNC2)c2cccnc21.Cl` (centres undefined), the “Percent Effect” value (30.3 µM, […]) amounted to 2.604%. Turning to `CC(=O)N1N=C(c2ccco2)OC1C(=O)N(CC(C)C)CC(C)C` (centres undefined), the “Percent Effect” value is, setting by setting: (30.3 µM, […]) 65.41%; (10 mM, 10 mM as filed; unlikely as a test dose) -14.31%.

On to `CC(=O)N1N=C(c2ccco2)OC1C(=O)N(C)CCc1ccccc1` (centres undefined), for which the “Percent Effect” value (30.3 µM, […]) is listed as -0.7394% and the “Percent Effect” value (10 mM, 10 mM as filed; unlikely as a test dose) is reported as -39.66%. Regarding `CC(=O)N1N=C(c2ccco2)OC1C(=O)NCC(C)C` (centres undefined), the “Percent Effect” value reads like this: (30.3 µM, […]) 15.99%; (10 mM, 10 mM as filed; unlikely as a test dose) -43.02%. Turning to `CCCc1nc(N2CCN(Cc3ccccn3)CC2)c2cnn(C)c2n1`, the “Percent Effect” value (30 µM, 30.03 µM) worked out at 36.81%. On the same count and under the same terms, to `CCCc1nc(N2CCCN(c3ccncc3)CC2)c2cnn(C)c2n1` belongs 59.27%; to `CCCc1nc(N2CCCN(c3ncccn3)CC2)c2cnn(C)c2n1`, -12.92%. Consider `CC(=O)N1CCC(n2nccc2-c2cnc(N)nc2)CC1`, for which the “Percent Effect” value (30.3 µM, […]) is -9.866%.

As for `Cn1ncc2c(N[C@H]3CC[C@@H](N)CC3)nc(C(C)(C)C)nc21`, the “Percent Effect” value (30.3 µM, […]) is given as 99.86%. With `Cn1ncc2c(NC3CCCN(C(=O)C4CC4)C3)nc(C(C)(C)C)nc21` (centres undefined), the “Percent Effect” value (30 µM, 30.03 µM) was found to be 43.28%. As to `Cn1ncc2c(N[C@H]3CCCC[C@@H]3O)nc(C(C)(C)C)nc21`, the “Percent Effect” value (30.3 µM, […]) was -1.471%.

As to `Cc1cccc(C(=O)N2C[C@@H]3CCN(c4cccnc4)C[C@@H]3C2)c1.O=C(O)C(F)(F)F`, the “Percent Effect” value (30 µM, 30.03 µM) was found to be 1.381%. For `COCCN1C(=O)CC[C@@H]2[C@H]1CCN2Cc1cccc(C#N)c1.O=C(O)C(F)(F)F`, the “Percent Effect” value (30.3 µM, […]) is given as -247.8%. As for `CCCN(Cc1ccccc1O)S(=O)(=O)N(C)CC`, the “Percent Effect” value (30 µM, 30.03 µM) is given as -50.11%.

With `CCCN(Cc1ccccc1O)S(=O)(=O)C(C)CC` (centres undefined), the “Percent Effect” value (30 µM, 30.03 µM) came out at 101.6%. Same read-out and setting: the same measure for `CCC(C)S(=O)(=O)N(Cc1ccco1)Cc1ccccc1O` (centres undefined): -17.24%. As to `Cl.Nc1ccc(-c2cnc(C3CCCN3)cn2)cn1` (centres undefined), the “Percent Effect” value (30.3 µM, […]) is 19.85%. On the same count and under the same terms, the same measure for `O=C(NCCN1CCCC1)c1cc2c(s1)CCN2c1ncccn1`: 35.85%; for `Cc1ccc(N2CCc3sc(C(=O)NCCN4CCCC4)cc32)nn1`: 54.03%; for `Cc1ccc(N2CCc3sc(C(=O)N4CCOCC4)cc32)nn1`: -27.02%.

With `Cc1cc(C(=O)N2CC[C@H]3[C@H](C[C@@H](CN4CCCC4)N3C)C2)c(C)o1.O=C(O)C(F)(F)F.O=C(O)C(F)(F)F`, the “Percent Effect” value (30.3 µM, […]) was -13.25%.
